Source: PubChem
Sm TGR inh: S. mansoni TGR enzyme inhibition; Q962Y6; purified TGR, DTNB reduction, TNB absorbance 405 nm; Potency, µM (top dose mostly 114 µM), without a hit: top-dose activity change, negative = inhibition, hits mostly inhibitors; 3% of 360,000 active; further: on the % scale 0 is the no-effect control and ±100 the full control effect; nearly all actives have a fitted effect of over 60% in size
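Kinetic colorimetric format: TGR-catalysed, NADPH-driven DTNB reduction monitored via TNB absorbance. Enzyme dispensed at 20 nM; compound exposure 15 min at room temperature before reaction start.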
NS1 function inh: inhibitors of influenza NS1 protein function; Potency, µM (highest dose often 46.1 µM), inactives show at the highest dose activity, positive = more growth; 0.4% of 270,000 active; calls by dose curve; further: actives are rising curves; nearly all actives have a fitted effect of over 50% in size
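Compounds were scored for reversing the slow growth caused by influenza A NS1 in S. cerevisiae, measured by optical density at 600 nm. Assay medium contained 2% galactose at pH 6.0; NS1-free yeast of the same strain were the positive control.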
AMA1-RON2 inh: disrupts binding of P. falciparum AMA1 to RON2; 0.2% of 360,000 active; Potency, µM (highest dose often 58.2 µM), without a hit: at the highest dose activity change, negative = inhibition, actives largely listed as inhibitors; AlphaScreen AMA1-biotinylated RON2 peptide binding;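 further: 0% = vehicle wells and -100% = peptide control; nearly all actives have a fitted effect of over 45% in size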
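AMA1 (3D7) with his tag at 25 nM final met compounds first, then biotinylated RON2 peptide at 25 nM; detection used donor plus acceptor beads, 10 µg/mL apiece, read by AlphaScreen after 30 min at room temperature.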
Pf growth 96h: P. falciparum growth inhibition at 96 hour, primary screen for plastid delayed-death inhibitors; Potency, µM (series often up to 28.7 µM), inactives show at the highest dose activity change, negative = inhibition, actives largely listed as inhibitors; AID 504834; 6.9% of 320,000 active; P. falciparum luciferase reporter growth, 96 h; further: on the % scale 0 is the no-effect control and ±100 the full control effect
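Cell-based qHTS: luciferase-tagged P. falciparum in erythrocytes (2% hematocrit, 0.05% parasitemia final) incubated with compounds for 96 hours, 37 C, 5% CO2; luciferase detection reagent then added and luminescence measured.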
Pf growth 48h: inhibits P. falciparum growth in the first generation, 48 h. P. falciparum luciferase growth in erythrocytes, 48 h. AID 504832. Potency, µM (series often up to 28.7 µM), for inactives: top-dose activity change, negative = inhibition, hits mostly inhibitors. 5.9% of 310,000 active; further: on the % scale 0 is the no-effect control and ±100 the full control effect
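Luciferase-expressing P. falciparum in infected erythrocytes (2% hematocrit, 0.1% parasitemia final) in RPMI 1640/0.5% Albumax were exposed to compound for 48 hours at 37 C, 5% CO2; growth read as luminescence.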
The depositor's hits bear a star; ? = inconclusive; nt = no result given; [ ] = remark or other dose. Hits are enriched below; roughly 11% of the tested compounds scored in any of these assays. Unless noted, the call rests on the fitted dose curve; in most records, active means well fitted curve in the direction sought with a large enough effect; inconclusive means small, poorly fitted or top-dose-only effect, or another doubt; inactive means no such curve, though single readings can be large; an effect the other way counts as inactive or inconclusive. Potency means the concentration at half of the fitted maximal effect.

SMILES	Sm TGR inh	NS1 function inh	AMA1-RON2 inh	Pf growth 96h	Pf growth 48h
Nc1c(S(=O)(=O)c2cccs2)c2nc3ccccc3nc2n1CCc1ccccc1	26%	17%	nt	3.3µM*	?
CCn1cc(C(=O)N2CCN(c3cc(Cl)ccc3C)CC2)c(=O)c2cc(S(=O)(=O)N3CCCCC3)ccc21	5%	nt	nt	nt	nt
COc1cccc(C(C)NC(=O)Nc2cc(Cl)ccc2OC)c1 (stereo unspecified)	4%	3%	9%	11%	?
CCSC(C)CC1C/C(=N/O)c2c(CC)noc2C1 (stereo unspecified)	2%	-35%	-9%	7%	15µM*
Cc1cc(C)c(NC(=O)C2CCN(S(=O)(=O)c3c(C)noc3/C=C/c3ccccc3F)CC2)c(C)c1	-8%	nt	nt	nt	nt
COCCn1c(=S)[nH]c2cc(C(=O)N3CCN(C4CCCCC4)CC3)ccc2c1=O	nt	nt	21%	nt	nt
O=C(Nc1ccc(Cl)cc1)[C@@H]1[C@@H]2C(=O)N(c3ccc4ccccc4c3)C(=O)[C@@H]2[C@H]2C=CC=NN21	?	2%	6%	nt	-23%
O=C(Nc1ccc(OCc2cc(=O)n3c4c(sc3n2)CCCC4)cc1)c1ccccc1	3%	nt	nt	nt	nt
Cc1cccc(C)c1-n1nnnc1C(c1ccnc2ccccc12)N1CCOCC1 (stereo unspecified)	nt	nt	8%	nt	nt
CN(C)C(=O)/C(=C/c1cn(-c2ccccc2)nc1-c1cccc([N+](=O)[O-])c1)NC(=O)c1ccccc1	-10%	13%	-8%	28%	8%
COc1ccc(/C=C/C(=O)OCC(=O)N2CC(=O)Nc3ccccc32)cc1	-1%	-9%	16%	?	-5%
COc1ccc(S(=O)(=O)N2CCCCCC2)cc1N	-2%	9%	-20%	-1%	21%
CC(=O)c1cccc(NC(=O)C(Sc2ncnc3ccccc23)c2ccccc2)c1 (stereo unspecified)	2%	?	-18%	4.7µM*	12µM*
Cc1ccc(C(=O)COC(=O)C(C)N2C(=O)C3C4CCC(C4)C3C2=O)cc1 (stereo unspecified)	2%	-21%	-6%	8.3µM*	10%
O=C(O)CCc1ccc(-c2ccccc2)o1	1.4µM*	-46%	8%	16%	22%
CC(NC(=O)CCCc1nnc2n(C)c(=O)c3sccc3n12)c1ccccc1 (stereo unspecified)	1%	6%	-1%	13µM*	15%
COc1cc2c(cc1O)CCN[C@@]21CS[C@H]2c3c(OC(C)=O)c(C)c4c(c3C(COC1=O)N1C2C2c3c(cc(C)c(OC)c3O)CC([C@@H]1O)N2C)OCO4 (stereo partly specified)	nt	nt	nt	2.1µM*	0.0005µM*
COC(=O)CCCC1=CC2=C(c3ccccc3)C(=O)C(C)(OC(=O)C3CCCC3)C(=O)C2=CN1CC1CC1 (stereo unspecified)	28µM*	2%	-2%	8.3µM*	?
O=C(O)c1ccc(-c2nnc(-c3cccc(Br)c3)o2)cc1	-15%	-3%	-2%	30%	114%
O=C1C=Cc2ccccc2C1=O	11µM*	20%	nt	?	?
CCOC(=O)c1sc(S(C)(=O)=O)c2c1CC(C)(C)C/C2=N/O	-15%	3%	-10%	-14%	-12%
CCc1ccc(-c2cc(C)no2)cc1S(=O)(=O)Nc1cccc(CN2CCCC2)c1	-10%	7%	5%	-32%	9.3µM*
CC1CCCCN1CC(=O)Nc1ccc(N2CCCCCC2)cc1 (stereo unspecified)	6%[57.1 µM]	6%	28µM*	27%	?
CCOCCCNC(=O)C(NC(=O)c1ccc(NC(C)=O)cc1)c1ccc(Cl)cc1 (stereo unspecified)	-6%	0%	-21%	?	6%
Cc1cccc(NC(=O)CSCC(=O)Nc2cc(S(=O)(=O)N3CCOCC3)ccc2OC(C)C)c1	0%	nt	7%	?	?
SMILES	Sm TGR inh	NS1 function inh	AMA1-RON2 inh	Pf growth 96h	Pf growth 48h
Cc1ccc(P(C)(=O)c2ccc(C)cc2)cc1	1%	0%	7%	?	nt
O=C(c1ccccc1)N1CCCC(c2nc3c(nnn3Cc3ccccc3)c(=O)[nH]2)C1 (stereo unspecified)	-1%	0%	33%	39%	13µM*
CCOC(=O)C(=CNc1ccc(-c2ccco2)c(Cl)c1)C(=O)OCC	14µM*	11%	5%	?	?
O=C(c1cccc(Cl)c1)N1CCC(=O)N(C(COCc2cccc(Cl)c2)Cc2ccccc2)CC1 (stereo unspecified)	-17%	17%	-5%	13µM*	?
Cc1ccc(CCNC(=O)CS(=O)Cc2nc(-c3cccc(C)c3)oc2C)cc1 (stereo unspecified)	?	-27%	-1%	?	nt
COc1ccccc1CC(=O)N(Cc1ccccc1)c1ccc(C)cc1	-14%	-27%	-7%	9.3µM*	?
CC(=O)/C=C/c1ccc(C)o1	7.1µM*	nt	-4%	?	8%
CCN(c1cccc(C)c1)S(=O)(=O)c1ccc2[nH]cc(C(=O)NCCCOC)c(=O)c2c1	2%	nt	nt	nt	nt
O=C(Nc1nnc(CCN2CCCCC2)s1)c1ccc(Cl)cc1Cl	9%	-2%	1%	-8%	11%
CCCc1nn2c(-c3ccccc3)nnc2o1	nt	nt	13%	nt	nt
COc1cc2ccccc2cc1C(=O)N1CCc2ccccc21	4%	nt	-3%	?	9.3µM*
Cc1ccc(C)n1-c1ccc(C(=O)NC2CCN(Cc3ccccc3)CC2)cc1	-10%	2%	-5%	12µM*	?
COc1ccc(CN(C)C(=O)c2[nH]c(C)c(C(C)=O)c2C)c(OC)c1OC	-2%	-4%	4%	-5%	-4%
COCCn1c(=S)[nH]c2cc(C(=O)N3CCN(c4cccc(Cl)c4)CC3)ccc2c1=O	-2%	9%	77%	12µM*	-1%
Cc1ccc(-n2ncc3c(N4CCN(c5ccccc5)CC4)ncnc32)c(C)c1	16%	10%	4%	?	12µM*
CC(=O)C1=C(C)NC(SCC(=O)c2ccc(F)cc2)=C(C#N)C1c1ccco1 (stereo unspecified)	-8%[11.4 µM]	-68%	1%	?	nt
Cc1cccc(NC(=O)c2ccc(-c3ccccc3[N+](=O)[O-])o2)c1	3.5µM*	2%	-2%	34%	0%
Cc1ccccc1N1C(=O)CC(Sc2nnc(-c3ccccc3)o2)C1=O (stereo unspecified)	2.8µM*	-64%	-3%	0%	16%
Cn1nc(C(=O)Nc2cccc(S(=O)(=O)N3CCCCC3)c2)c2ccccc2c1=O	3%	nt	-14%	9.3µM*	?
COc1ccc(/C=C/C(=O)NCCc2c[nH]c3ccccc23)cc1OC	-4%	-18%	-28%	15µM*	8.3µM*
COc1ccc(C(=O)N2CCCC(CO)(Cc3ccccc3C)C2)o1 (stereo unspecified)	45µM*	9%	-12%	?	-30%
